Source: PubChem (several laboratories)
This is a sample that favours compounds with a hit; in the whole collection about 2% have one here.
A3G deaminase: blocks human APOBEC3G single-stranded DNA deamination. Q9HC16. recombinant A3G, ssDNA deamination FAM/TAMRA fluorescence. inhibition, % at 20 µM. hit rate 0.28% among 330,000. AID 493012;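 active = inhibition of at least 40% at 20 µM, with no more than 30% in the related APOBEC3A deaminase screen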;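 note: plate controls were DMSO wells with A3G for no effect and wells lacking A3G enzyme for full effect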
Target sequence (Q9HC16 whole entry, looked up): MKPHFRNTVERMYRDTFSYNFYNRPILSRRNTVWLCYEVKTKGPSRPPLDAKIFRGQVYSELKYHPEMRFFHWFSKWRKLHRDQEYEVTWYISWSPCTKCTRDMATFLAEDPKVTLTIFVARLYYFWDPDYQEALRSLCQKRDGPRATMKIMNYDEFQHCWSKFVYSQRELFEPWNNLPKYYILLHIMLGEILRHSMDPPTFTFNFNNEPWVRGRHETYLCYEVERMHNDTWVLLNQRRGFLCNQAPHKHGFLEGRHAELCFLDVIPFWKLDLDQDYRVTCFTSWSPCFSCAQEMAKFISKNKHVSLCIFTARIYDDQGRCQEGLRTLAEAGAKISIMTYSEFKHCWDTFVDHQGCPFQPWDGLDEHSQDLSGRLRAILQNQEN
NALP1 yeast inh: blocks the NALP1 inflammasome reconstituted in yeast; S. cerevisiae NALP1/ASC/caspase-1 growth, X-gal OD620, 72 h; inhibition, % at 10 µM; hit rate 0.61% among 280,000; AID 2071; in the data active = inhibition mostly above about 24%, no sharp cut-off; inactive = mostly below about 32%
APOBEC3A inh: human APOBEC3A DNA deaminase inhibition; P31941; AID 493011; hit rate 0.41% among 330,000; inhibition, % at 20 µM; recombinant A3A, FAM/TAMRA ssDNA deamination fluorescence;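 active = at least 40% inhibition at 20 µM here, with at most 30% in a related deaminase screen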;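 note: plate controls were A3A with DMSO for no effect and wells lacking A3A enzyme for full effect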
Target sequence (P31941 whole entry, looked up): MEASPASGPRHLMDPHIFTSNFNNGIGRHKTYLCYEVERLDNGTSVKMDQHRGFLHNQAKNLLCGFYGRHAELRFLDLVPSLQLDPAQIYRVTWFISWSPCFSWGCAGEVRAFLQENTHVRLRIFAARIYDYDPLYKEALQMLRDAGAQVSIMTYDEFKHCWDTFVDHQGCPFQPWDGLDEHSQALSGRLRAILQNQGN
CTSL1 counter: blocks F. hepatica cathepsin L1 in PFM18AAP counter-screen; recombinant F. hepatica cathepsin L1, Z-Leu-Arg-MCA fluorescence; inhibition, % at 5.96 µM; hit rate 0.49% among 300,000; AID 1906;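 active = inhibition above the mean of all tested compounds plus 3 SD, set per screening campaign, cut at about 17% in these data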;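 note: 0% = plate median of test compound wells and 100% = 1 µM Z-Phe-Ala-diazomethylketone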
HGIII-sPLA2 inh: Blocks human group III sPLA2 activity; Q9NZ20; QFRET BODIPY PC-A2 liposome hydrolysis, fluorescence; inhibition, % at 12.2 µM; hit rate 0.56% among 370,000; AID 743126;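 active = inhibition above mean plus 3 SD of compounds lying within the high and low control bounds, cut at about 19% in these data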;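 note: 0% = median of test compound wells and 100% = no enzyme DMSO wells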
APOBEC3A confirm: confirmation of human APOBEC3A DNA deaminase inhibitors | shares compounds with APOBEC3A inh | recombinant A3A, ssDNA deaminase UDG fluorescence assay | inhibition, % at 20 µM | hit rate 63% among 1,400 | AID 493151;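 active = inhibition reaching a set limit, 80% of the first screen's cutoff, at 20 µM in any replicate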;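 note: plate controls were DMSO wells with A3A for no effect and wells lacking A3A enzyme for full effect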
UDG A3A counter: inhibits UDG, flagging false APOBEC3A inhibitors; shares compounds with APOBEC3A inh; UDG counterscreen, FAM/TAMRA uracil oligo fluorescence; inhibition, % at 20 µM; 1,000 tested, under 10 active; AID 504714; call rule not given here
Numbers without * were called inactive; . = no result given.

SMILES	A3G deaminase	NALP1 yeast inh	APOBEC3A inh	CTSL1 counter	HGIII-sPLA2 inh	APOBEC3A confirm	UDG A3A counter
CCOC(=O)C1Nc2ccc(C(=O)O)cc2C2C=CCC12 (stereo not given)	27.1	17.2	81.0*	7.2	0.0	89.0*	1.4
C[C@@H](CCCCC1(C)OCCO1)CCC(=O)N(c1ccccc1)c1ccccc1	.	.	.	.	-2.4	.	.
Cc1ccccc1CN1CCN(CC(=O)NCc2ccccc2)CC1	-1.6	5.7	-3.7	2.7	-5.7	.	.
O=C(Cn1nnc2ccccc21)OCC(=O)c1ccc(Cl)c(Cl)c1	0.0	0.0	40.5*	2.4	-8.5	1.1	.
COc1cccc(NC(=O)CN(C)C(=O)c2cccc(S(=O)(=O)Nc3ccc(C)cc3)c2)c1	-5.7	.	-4.2	.	-35.5	.	.
O=C1Nc2ccccc2-n2nnnc2C1N1CCN(c2ccc(C(F)(F)F)cc2[N+](=O)[O-])CC1 (stereo not given)	.	.	.	.	-16.3	.	.
O=C(COc1ccccc1Cl)Nc1cccnc1	-0.2	9.3	-0.4	-1.8	-4.4	.	.
N/C(=N/OC(=O)c1cccc([N+](=O)[O-])c1)c1cccc([N+](=O)[O-])c1	-3.8	3.6	47.3*	1.7	3.1	6.9	5.3
O=C(NCC(c1ccco1)N1CCOCC1)c1ccc(F)cc1 (stereo not given)	-3.4	.	1.1	-0.8	1.1	.	.
O=C(NCC(c1ccco1)N1CCOCC1)c1c(F)cccc1F (stereo not given)	-7.2	.	43.1*	2.5	1.6	-1.6	-2.8
O=C1CC(=O)CC(c2ccccc2)C1	-8.7	-21.8	-2.2	-2.5	2.1	.	.
CC(=O)N1CCN(CC(=O)Nc2ccccc2Sc2ccc(Cl)cc2)CC1	-6.6	21.7	-1.1	5.2	-5.2	.	.
CCCCN(C(=O)c1c(CC)noc1C)c1c(N)n(CCCC)c(=O)[nH]c1=O	-0.3	.	43.9*	1.6	4.7	23.1	-2.3
CC(C)c1ccc(C2(C)NC(=O)N(CC(=O)N3CCN(C(=O)c4cccs4)CC3)C2=O)cc1 (stereo not given)	-3.9	.	48.1*	.	1.4	6.0	1.5
O=C(NCCc1ccccc1)c1ccc2c(c1)OCCCO2	5.6	12.0	41.6*	5.2	0.2	51.0*	1.7
COC(=O)c1cccc(N2C(=O)c3ccccc3S2(=O)=O)c1	19.3	7.3	40.3*	-2.2	-2.2	1.0	.
CCOC(=O)Cc1csc(NC(=O)Cc2ccc(Cl)cc2)n1	-1.5	2.1	4.9	8.0	-6.9	.	.
CCN1C(=O)c2ccccc2Sc2ccc(C(=O)O)cc21	-3.7	6.3	-3.6	0.3	-4.0	.	.
CCn1c(SCC(=O)N2CCCC2)nnc1-c1ccc(N)cc1	24.6	-47.9	43.6*	-1.0	7.1	64.7*	2.7
O=C1OC(c2ccc3c(c2)OCO3)=N/C1=C\c1ccc(C(=O)O)cc1	10.6	2.6	40.2*	1.7	0.3	32.2*	-2.6
O=C(NC(Cc1ccccc1)c1nc2ccccc2[nH]1)C1CC(=O)N(c2ccc3c(c2)OCCO3)C1 (stereo not given)	21.4	-6.8	54.8*	1.2	-4.9	4.1	.
Cc1cnc(NC(=O)CSc2ccccc2)s1	0.7	14.7	1.8	-3.9	1.4	.	.
O=C1CN(C(=O)CSc2nncs2)c2ccccc2N1	-3.1	8.3	44.2*	-1.3	3.9	-5.2	-2.9
CCn1c2ccccc2c2cc(/C=C(/C#N)C(N)=S)ccc21	.	.	.	.	-6.1	.	.
CN(C(=O)COC(=O)CSCc1cccc(Cl)c1)c1c(N)n(Cc2ccccc2)c(=O)[nH]c1=O	-0.7	.	10.5	.	-6.7	.	.
SMILES	A3G deaminase	NALP1 yeast inh	APOBEC3A inh	CTSL1 counter	HGIII-sPLA2 inh	APOBEC3A confirm	UDG A3A counter
CCN1CCN(c2ccc(S(=O)(=O)N3CCOCC3)cc2NC(=O)c2ccc(C(F)(F)F)cc2)CC1	4.5	.	59.9*	-1.8	2.9	27.4	.
O=C1CCCC/C1=C\Nc1ccc(Cl)cn1	1.6	8.1	41.6*	7.2	-1.6	3.2	.
COC(=O)C1=C(C)N(Cc2ccccc2)C(=NCCCCO)N[C@H]1c1ccccc1	18.7	20.1	51.5*	-4.0	.	74.6*	6.0
O=C1CCCC(O)=C1Sc1ccccc1C(=O)O	6.1	6.3	54.7*	-2.0	6.6	57.1*	-5.6
O=C1C(NC(=O)N2c3ccccc3C=Cc3ccccc32)CCCCN1Cc1ccc(Cl)cc1 (stereo not given)	.	.	.	.	-5.2	.	.
COc1ccccc1C(=O)NC1CCCCN(Cc2ccc(C)cc2)C1=O (stereo not given)	.	.	.	.	0.1	.	.
Cc1cc2c(C)cc(=O)[nH]c2cc1NC(=O)CCl	-3.3	-2.6	3.1	3.0	14.2	.	.
CCn1c(CNC(=O)COc2ccc(C(C)C)cc2)nnc1SCC(=O)Nc1cc(F)ccc1C	22.9	-0.9	77.7*	-1.3	-38.6	76.8*	10.5
Cn1ncc(Br)c1C(=O)N1CCc2ccccc21	-7.4	26.2	-2.1	-3.1	3.0	.	.
COC(=O)c1ccc(NCC(=O)Nc2cc(C)cc(C)c2)cc1	18.3	.	50.1*	4.3	2.9	1.4	.
CCN1CCN(c2ccc(S(=O)(=O)N3CCCCC3)cc2NC(=O)c2sccc2C)CC1	20.8	.	69.4*	4.5	-8.4	64.2*	-3.0
CCCCN(C(=O)c1cnccn1)c1c(N)n(CCC)c(=O)[nH]c1=O	19.8	.	45.0*	.	-3.9	45.5*	-1.7
C[n+]1cccc2ccc3c(c21)OC(N)=C(C#N)C3c1ccccc1 (stereo not given)	13.0	.	33.7	3.6	2.1	.	.
COc1ccc(N(CC(=O)N2CCCCCC2)S(=O)(=O)c2ccccc2[N+](=O)[O-])c(OC)c1	17.2	-8.8	49.9*	-6.4	-3.0	61.6*	-2.0
CCn1c2ccccc2c2cc(NC(=O)COC(=O)c3cc(F)cc(F)c3)ccc21	.	.	.	.	2.5	.	.
C/C(=N\N=C(c1ccccc1)c1ccccc1)c1cccs1	1.2	13.8	0.0	-1.0	4.0	.	.
O=C(CSc1nnc(-c2ccccn2)n1Cc1ccco1)Nc1ccc(Oc2ccccc2)cc1	.	.	.	.	-14.2	.	.
Cc1ccc(CN2CCCCC(NC(=O)c3ccc4ccccc4c3)C2=O)cc1 (stereo not given)	.	.	.	.	-0.6	.	.
CCCCOc1ccc(C(=O)NC2CCCCN(CC)C2=O)cc1 (stereo not given)	.	.	.	.	-3.6	.	.
C[n+]1cc(C(=O)N2CCCCC2)ccc1/C=C/c1c[nH]c2ccccc12	14.1	2.9	75.1*	5.1	-42.3	72.6*	7.1
CCCC(=O)NC(c1cccs1)c1cc([N+](=O)[O-])c2cccnc2c1O (stereo not given)	.	4.0	.	2.7	3.2	.	.
C[N+]12CCCCC1C(COC(=O)c1ccc3c(c1)OCO3)CCC2 (stereo not given)	27.7	8.9	58.1*	-3.6	4.2	47.9*	.
CCn1cc(Br)c(C(=O)N2CCN(c3ccccc3)CC2)n1	-0.1	25.2	-2.4	-0.9	4.4	.	.
Cc1c(-c2ccnc3cc(C(=O)O)nn23)cnn1C	-6.6	-0.5	48.8*	0.6	-1.6	31.8*	-0.1
